The source of these data is PubChem BioAssay (NCATS).

Inconclusive results are not listed. Calls of active or inactive are those of the source. Unless noted, calls come from the whole dose curve; as a rule, active = well fitted curve in the direction sought with a large enough effect; inconclusive = small, poorly fitted or top-dose-only effect, or another doubt; inactive = no such curve, though single readings can be large; an effect the other way counts as inactive or inconclusive.

In test [1] the target is Chromobox protein homolog 1 (Homo sapiens) (UniProt P83916). In words: qHTS Validation Assay for Inhibitors of HP1-beta Chromodomain Interactions with Methylated Histone Tails (AID 488953). Note: nearly all actives have a fitted effect of over 50% in size. Note: potency is the fitted concentration of half-maximal effect. An outline of the steps: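 50 nM HP1-beta + 50 nM biotin-H3(1-18)K9me3, PBS pH 7.4, 0.01% Tween-20, 30 min RT; compound added, 30 min RT; AlphaScreen beads 10 ug/mL final, 30 min dark; luminescence read.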
(Quantitative high-throughput screening tests each substance at several concentrations.)

Test [2] deals with Methanococcus maripaludis chaperonin (MmCpn) (UniProt Q6LX38). In words: High-Throughput Screening for Modulators of Cytosolic Chaperonin Activity: MmCpn Primary Screen (AID 488978).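 Note: 50 nM MmCpn enzyme hydrolysing 30 µM ATP at 37 °C; 0% is about no effect.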 An outline of the steps:
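Measures ATPase turnover of the M. maripaludis chaperonin (50 nM final) against 30 uM ATP over 10 min at 37C, with compound added 5 min beforehand at room temperature. ADP is quantified by HTRF immunodetection.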

Test [3] has as its target Thyrotropin receptor (Homo sapiens) (UniProt P16473). In words: qHTS Assay for Antagonists of the Thyroid Stimulating Hormone Receptor (AID 488980). Note: series mostly up to about 58 µM; 0% is about no effect. Put shortly: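 Cells expressing human TSHR (HEK293) are dispensed in HBSS/HEPES containing 70 uM RO 20-1724, compound is added, then TSH at EC80 (4 nM final). Antibody in lysis buffer follows, 30 minutes at room temperature before HTRF detection.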

The target of test [4] is D(1A) dopamine receptor (Homo sapiens) (UniProt P21728). In words: HTS Assay for Allosteric Agonists of the Human D1 Dopamine Receptor: Primary Screen for Agonists (AID 488981). Note: 0% is about no effect. An outline of the steps: (§1)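 Tetracycline-induced HEK293 Trex D1 cells with forced coupling to calcium, loaded with no-wash calcium dye; kinetic fluorescence read 180 s after compound addition for agonism, then a further 180 s after an EC20 dopamine challenge for potentiation.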

Test [5] has the same target. In words: HTS Assay for Allosteric Agonists of the Human D1 Dopamine Receptor: Primary Screen for Potentiators (AID 488982). Note: 0% is about no effect. Put shortly:
as §1

Test [6] shares this target. In words: HTS Assay for Allosteric Agonists of the Human D1 Dopamine Receptor: Primary Screen for Antagonists (AID 488983).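 Note: calcium flux response to an EC80 dopamine challenge measured with no-wash dye; % is set by controls: 0 for no effect and ±100 for the full control effect; nearly all actives have a fitted effect of over 65% in size.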 An outline of the steps: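 Cells are induced with tetracycline and incubated overnight at 30 C, then loaded with calcium dye for 30 to 90 minutes at room temperature. Compound addition is followed by a 180 s read, then an EC80 dopamine addition and another 180 s read.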

The nature of test [7]: Validation screen for small molecules that induce genotoxicity in human embryonic kidney (HEK293T) cells expressing luciferase-tagged ELG1 (AID 493106). Note: 0% is about no effect. An outline of the steps: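 Luminescence from an ELG1-luciferase fusion serves as the read-out, rising when genetic stress elevates ELG1 protein. HEK293T reporter cells (2,000 per well) received 23 nL compound, incubated 16 hr at 37 °C, then ONE-Glo for 30 min at room temperature.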

For test [8], the target named is Thyrotropin-releasing hormone receptor (Homo sapiens) (UniProt P34981). In words: qHTS for Small Molecule Agonists and Allosteric Enhancers of Human TRH Receptor: Validation Screen for Agonists (AID 493127;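 active = calcium activation more than 3 SD above the typical response in the agonist read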;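 note: intracellular calcium rise by fluo-8 fluorescence before TRH EC20 addition; 0% is about no effect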). Conditions: TRH receptor agonist cell assay; at 2 µM; stronger effect = higher value. An outline of the steps:
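Cells 2000/well, 10% FCS, 18 h 33.5C/5% CO2 → fluo-8 Ca dye, RT 30 min–1.5 h → FDSS baseline 10 × 1 s → compound added → 230 cycles (1 s/cycle) agonist mode. TRH controls.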

Test [9] in a line: Nrf2 qHTS screen for inhibitors: Validation (AID 493153; active = well fitted inhibition curve with a large enough effect in the main read-out, with a control signal flat, not every such curve was filed as active; note: potency is the fitted concentration of half-maximal effect). The settings on record: Potency: luciferase luminescence; viability change: measured here: cytotoxicity max response. Put shortly: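 Luminescence from an ARE-firefly luciferase reporter in A549 cells gives Nrf2 inhibition; an earlier CellTiter-Fluor fluorescent read flags cytotoxicity. Cells in 5% FBS OPTI-MEM received compound dilution series for 18-24 h at 37°C.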

The nature of test [10]: qHTS for Inhibitors of Cell Surface uPA Generation: Validation Assay (AID 493164). Note: 0% is about no effect. Put shortly:
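RAW 264.7 cells (4000/well) were plated overnight, then exposed for 18 h at 37 C, 5% CO2 to compounds in a 7-point 1:5 titration (2.45 nM–38.3 uM final). Intracellular ATP was read by ATP-Lite luminescence.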

For test [11], the target named is Galactokinase (Homo sapiens) (UniProt P51570). In words: qHTS Validation Assay for Inhibitors of Human Galactokinase (GALK) (AID 493189). Note: 0% is about no effect. Put shortly: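 Compounds were pin-transferred into ATP buffer, then GALK-galactose mix was added (final 5 nM enzyme, 100 uM galactose, 35 uM ATP). After 1 h at room temperature, remaining ATP was measured luminescently.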
Test [12] is described as follows: Validation screen for small molecules that induce DNA re-replication in SW480 colon adenocarcinoma cells (AID 504364). Note: 0% is about no effect. An outline of the steps: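 250 cells/well; compound pinned in; 48 hr, 37 C, 5% CO2; Hoechst added, 40 min; nuclear fluorescence imaged, 405 ex / 500-530 em; re-replication scored as increase in high-intensity nuclei.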
For test [13], the target named is Peptidyl-prolyl cis-trans isomerase NIMA-interacting 1 (Homo sapiens) (UniProt Q13526). In words: qHTS Validation Assay to Find Inhibitors of Pin1 (AID 504536; active = well fitted inhibition curve with a large enough effect in the polarisation, with a control signal flat, not every such curve was filed as active; the % refers to the polarisation;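 note: 0% = full Pin1 enzyme wells and -100% = no-enzyme wells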). Put shortly: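 Fluorescence polarization competition: compounds (titration) displace HiFluor-488-labeled Pin1-1b peptide from Pin1 (0.3 uM final) in pH 7.5 HEPES buffer with DTT, 10 min at room temperature; %Activity normalized to no-enzyme wells, curves fitted.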

Test [14] concerns the target Phosphoglycerate kinase, glycosomal (Trypanosoma brucei brucei) (UniProt P07378). In words: qHTS Validation Assay to Find Inhibitors of Phosphoglycerate Kinase (AID 504547).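 Note: control wells lack PGK and mark full inhibition.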 An outline of the steps: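 PGK activity was coupled to GAPDH (100nM final), which generates the unstable substrate 1,3-bisphosphoglycerate in-well. Reactions ran 60 minutes at room temperature in 100mM TEA pH 7.6, 5mM MgCl2, 0.01% Tween-20, then Kinase-Glo Plus luminescence was read.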

In test [15] the target is phosphoglycerate mutase (Leishmania major) (UniProt Q4Q090). In words: qHTS Validation Assay to Find Inhibitors of Phosphoglycerate Mutase (AID 504548).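 Note: end-point luminescence from Kinase-GloPlus after the PGAM reaction; series mostly up to about 58 µM; % is set by controls: 0 for no effect and ±100 for the full control effect.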 The settings on record: Potency: inhibition qHTS. An outline of the steps: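 L. major PGAM (1.25nM final) was added to substrate buffer and pinned compound, incubated 45 minutes at room temperature, then Kinase-GloPlus added; luminescence read after 10 minutes. Buffer: 100 mM TEA pH 7.6, 5 mM MgCl2, 0.01% Tween-20.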

Test [16] concerns the target Ubiquitin carboxyl-terminal hydrolase 1 (Homo sapiens) (UniProt O94782). In words: Inhibitors of USP1/UAF1: Pilot qHTS (AID 504865).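 Note: rhodamine fluorescence freed from ubiquitin-rhodamine substrate followed over time; top concentration of the series differs between compounds; % is set by controls: 0 for no effect and ±100 for the full control effect; nearly all actives have a fitted effect of over 35% in size.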 An outline of the steps:
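Kinetic fluorescence assay: 1nM USP1/UAF1, 15 min compound preincubation, then 150nM Ub-Rho; 480/540 nm.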

The nature of test [17]: qHTS for Inhibitors of ATXN expression: Validation of Cytotoxic Assay (AID 588349). Note: % is set by controls: 0 for no effect and ±100 for the full control effect. Put shortly: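 Read-out: ATP-based luminescence (CellTiter Glo) reflecting viability of HEK293 cells after 72 hr incubation at 37 degrees C with a concentration series of each compound.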
The nature of test [18]: qHTS for Inhibitors of ATXN expression: Validation (AID 588378). Note: series mostly up to about 57 µM; % is set by controls: 0 for no effect and ±100 for the full control effect; nearly all actives have a fitted effect of over 75% in size. Put shortly: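 Validation of ATXN2 expression inhibitors uses a cell-based luciferase fusion reporter in HEK293 cells, with 24 h compound exposure and paired viability (fluorescence) and reporter (luminescence) end-point reads.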
For test [19], the target named is ATPase family AAA domain-containing protein 5 (Homo sapiens) (UniProt Q96QE3). In words: Validation screen for small molecules that inhibit ELG1-dependent DNA repair in human embryonic kidney (HEK293T) cells expressing luciferase-tagged ELG1 (AID 493107).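 Note: cells co-treated with the DNA-damaging agent 5-fluorouridine alongside compound; series mostly up to about 46 µM; % is set by controls: 0 for no effect and ±100 for the full control effect; inhibitors lower the ELG1-luciferase luminescence signal; nearly all actives have a fitted effect of over 70% in size.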 An outline of the steps:
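Luminescence from ONE-Glo, developed 30 min at room temperature, served as read-out of ELG1-luciferase levels. Beforehand, reporter HEK293T cells received 5-fluorouridine plus test compound for 16 hr at 37 °C.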

The target of test [20] is ATP-dependent 6-phosphofructokinase (Trypanosoma brucei brucei) (UniProt O15648). In words: qHTS Assay to Find Inhibitors of T. brucei phosphofructokinase: hit validation (AID 492961).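 Note: luminescence reports ADP formed as PFK phosphorylates fructose-6-phosphate with ATP; series mostly up to about 51 µM; % is set by controls: 0 for no effect and ±100 for the full control effect.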 An outline of the steps:
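Compounds titrated; %activity normalized to 0x and 1x enzyme controls, curve-fitted. Readout: ADP-Glo luminescence after 45 min room-temperature reaction of 1.25 nM PFK, 0.1 mM ATP, 0.5 mM F6P, pH 8.0.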

Chromobox protein homolog 1 (Homo sapiens), sequence (P83916 whole entry, looked up): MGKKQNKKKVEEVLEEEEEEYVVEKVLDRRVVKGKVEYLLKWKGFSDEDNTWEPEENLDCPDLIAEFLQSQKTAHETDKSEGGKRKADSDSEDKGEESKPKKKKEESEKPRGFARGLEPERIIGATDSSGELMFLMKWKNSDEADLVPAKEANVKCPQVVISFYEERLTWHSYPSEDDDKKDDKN
phosphoglycerate mutase (Leishmania major), sequence (Q4Q090 1-553): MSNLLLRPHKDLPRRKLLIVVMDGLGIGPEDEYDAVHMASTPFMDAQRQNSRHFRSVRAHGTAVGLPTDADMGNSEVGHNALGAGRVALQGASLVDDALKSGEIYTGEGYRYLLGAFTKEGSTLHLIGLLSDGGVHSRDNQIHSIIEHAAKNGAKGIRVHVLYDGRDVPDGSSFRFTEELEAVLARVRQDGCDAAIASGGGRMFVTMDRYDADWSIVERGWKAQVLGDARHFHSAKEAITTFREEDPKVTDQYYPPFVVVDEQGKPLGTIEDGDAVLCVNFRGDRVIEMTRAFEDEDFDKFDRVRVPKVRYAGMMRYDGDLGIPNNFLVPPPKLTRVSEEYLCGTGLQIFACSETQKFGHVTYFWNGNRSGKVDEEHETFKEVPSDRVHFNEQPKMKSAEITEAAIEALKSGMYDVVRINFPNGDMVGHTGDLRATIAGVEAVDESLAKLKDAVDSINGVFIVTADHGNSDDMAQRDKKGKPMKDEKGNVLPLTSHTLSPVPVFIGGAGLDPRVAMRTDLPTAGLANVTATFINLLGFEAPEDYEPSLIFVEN
Methanococcus maripaludis chaperonin (MmCpn), sequence (Q6LX38 1-543): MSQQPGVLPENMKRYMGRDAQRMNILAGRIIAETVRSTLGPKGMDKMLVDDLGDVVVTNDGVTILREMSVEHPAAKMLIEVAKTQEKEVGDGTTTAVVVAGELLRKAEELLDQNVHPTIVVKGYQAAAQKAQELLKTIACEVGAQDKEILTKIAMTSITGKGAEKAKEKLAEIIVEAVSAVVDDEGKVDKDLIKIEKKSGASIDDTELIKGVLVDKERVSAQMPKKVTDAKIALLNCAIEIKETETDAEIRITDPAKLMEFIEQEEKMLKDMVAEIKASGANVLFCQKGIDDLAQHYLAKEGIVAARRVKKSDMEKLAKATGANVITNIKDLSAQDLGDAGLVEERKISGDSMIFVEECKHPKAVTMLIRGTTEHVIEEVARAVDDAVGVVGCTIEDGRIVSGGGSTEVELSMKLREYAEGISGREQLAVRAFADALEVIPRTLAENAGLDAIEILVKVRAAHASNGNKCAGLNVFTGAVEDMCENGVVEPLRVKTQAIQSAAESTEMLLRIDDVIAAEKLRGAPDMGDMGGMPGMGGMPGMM
Phosphoglycerate kinase, glycosomal (Trypanosoma brucei brucei), sequence (P07378 whole entry, looked up): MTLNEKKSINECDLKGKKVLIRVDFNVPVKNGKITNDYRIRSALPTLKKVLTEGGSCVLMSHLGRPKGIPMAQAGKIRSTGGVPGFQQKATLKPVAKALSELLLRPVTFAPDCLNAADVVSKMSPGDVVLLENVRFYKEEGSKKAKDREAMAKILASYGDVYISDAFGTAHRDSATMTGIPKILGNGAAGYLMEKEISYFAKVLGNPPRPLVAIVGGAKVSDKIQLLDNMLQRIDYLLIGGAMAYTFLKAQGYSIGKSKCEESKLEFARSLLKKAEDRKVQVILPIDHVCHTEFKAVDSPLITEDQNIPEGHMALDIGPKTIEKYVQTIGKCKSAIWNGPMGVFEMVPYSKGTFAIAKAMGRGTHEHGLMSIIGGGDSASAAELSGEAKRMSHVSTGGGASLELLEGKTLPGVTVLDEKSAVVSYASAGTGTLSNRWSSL
Thyrotropin-releasing hormone receptor (Homo sapiens), sequence (P34981 whole entry, looked up): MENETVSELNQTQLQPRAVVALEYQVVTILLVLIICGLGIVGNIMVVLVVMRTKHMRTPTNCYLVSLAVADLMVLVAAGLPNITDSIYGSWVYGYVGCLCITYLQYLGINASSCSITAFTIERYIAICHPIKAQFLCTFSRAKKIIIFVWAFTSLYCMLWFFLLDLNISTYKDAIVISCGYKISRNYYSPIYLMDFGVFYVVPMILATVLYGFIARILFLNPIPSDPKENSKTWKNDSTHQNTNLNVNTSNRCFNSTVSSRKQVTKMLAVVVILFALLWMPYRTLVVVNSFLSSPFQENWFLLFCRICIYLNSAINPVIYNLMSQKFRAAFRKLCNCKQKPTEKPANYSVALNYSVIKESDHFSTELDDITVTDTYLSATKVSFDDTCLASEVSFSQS
Ubiquitin carboxyl-terminal hydrolase 1 (Homo sapiens), sequence (O94782 whole entry, looked up): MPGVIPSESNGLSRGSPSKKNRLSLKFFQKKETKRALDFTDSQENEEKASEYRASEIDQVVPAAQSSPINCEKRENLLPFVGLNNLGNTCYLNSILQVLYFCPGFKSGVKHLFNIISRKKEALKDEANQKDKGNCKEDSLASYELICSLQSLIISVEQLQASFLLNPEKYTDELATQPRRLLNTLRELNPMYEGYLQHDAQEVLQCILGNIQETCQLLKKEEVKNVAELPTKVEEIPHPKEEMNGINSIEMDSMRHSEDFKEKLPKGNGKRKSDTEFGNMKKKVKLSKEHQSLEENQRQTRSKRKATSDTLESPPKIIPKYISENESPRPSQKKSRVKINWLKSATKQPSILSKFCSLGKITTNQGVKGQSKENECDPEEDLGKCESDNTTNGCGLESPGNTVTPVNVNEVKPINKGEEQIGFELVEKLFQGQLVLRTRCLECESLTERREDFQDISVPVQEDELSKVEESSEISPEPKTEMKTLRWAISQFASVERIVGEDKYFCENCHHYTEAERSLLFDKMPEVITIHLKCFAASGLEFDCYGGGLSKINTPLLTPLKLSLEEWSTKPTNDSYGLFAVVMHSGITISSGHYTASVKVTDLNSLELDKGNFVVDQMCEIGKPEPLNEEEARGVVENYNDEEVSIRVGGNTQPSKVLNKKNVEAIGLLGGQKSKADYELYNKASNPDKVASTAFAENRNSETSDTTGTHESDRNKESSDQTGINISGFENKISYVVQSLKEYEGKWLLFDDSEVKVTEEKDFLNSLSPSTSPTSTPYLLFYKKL
D(1A) dopamine receptor (Homo sapiens), sequence (P21728 whole entry, looked up): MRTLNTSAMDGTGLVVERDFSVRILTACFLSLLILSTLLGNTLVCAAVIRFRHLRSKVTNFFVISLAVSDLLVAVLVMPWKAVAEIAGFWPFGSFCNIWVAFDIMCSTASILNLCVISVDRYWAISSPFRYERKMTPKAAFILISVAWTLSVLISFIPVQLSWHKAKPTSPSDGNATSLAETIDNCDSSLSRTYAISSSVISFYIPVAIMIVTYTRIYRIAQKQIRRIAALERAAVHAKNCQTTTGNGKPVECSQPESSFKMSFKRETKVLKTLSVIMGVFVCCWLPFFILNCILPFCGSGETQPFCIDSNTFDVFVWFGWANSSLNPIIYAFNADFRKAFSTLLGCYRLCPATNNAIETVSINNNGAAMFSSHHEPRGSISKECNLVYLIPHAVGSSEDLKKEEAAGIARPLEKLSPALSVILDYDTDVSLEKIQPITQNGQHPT
Thyrotropin receptor (Homo sapiens), sequence (P16473 whole entry, looked up): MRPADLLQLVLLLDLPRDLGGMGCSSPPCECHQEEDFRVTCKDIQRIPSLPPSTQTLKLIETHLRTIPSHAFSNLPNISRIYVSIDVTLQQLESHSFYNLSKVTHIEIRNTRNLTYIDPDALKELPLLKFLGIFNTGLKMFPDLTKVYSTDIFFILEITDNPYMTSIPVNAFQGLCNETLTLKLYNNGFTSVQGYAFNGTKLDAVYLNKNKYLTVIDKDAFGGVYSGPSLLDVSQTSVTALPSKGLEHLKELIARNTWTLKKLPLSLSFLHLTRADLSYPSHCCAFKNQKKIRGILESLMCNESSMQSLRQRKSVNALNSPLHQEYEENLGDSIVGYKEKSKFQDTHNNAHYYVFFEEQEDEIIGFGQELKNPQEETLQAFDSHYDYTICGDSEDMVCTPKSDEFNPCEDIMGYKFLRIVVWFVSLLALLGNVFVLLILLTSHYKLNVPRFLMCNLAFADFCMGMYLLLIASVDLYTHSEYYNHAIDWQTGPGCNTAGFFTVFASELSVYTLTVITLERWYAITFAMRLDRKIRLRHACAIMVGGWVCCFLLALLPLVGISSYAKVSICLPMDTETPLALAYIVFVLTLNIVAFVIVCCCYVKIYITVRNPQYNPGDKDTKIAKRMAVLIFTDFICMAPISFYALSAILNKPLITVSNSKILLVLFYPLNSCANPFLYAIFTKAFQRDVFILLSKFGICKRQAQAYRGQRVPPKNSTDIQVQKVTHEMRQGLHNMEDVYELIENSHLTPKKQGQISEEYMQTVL
Peptidyl-prolyl cis-trans isomerase NIMA-interacting 1 (Homo sapiens), sequence (Q13526 whole entry, looked up): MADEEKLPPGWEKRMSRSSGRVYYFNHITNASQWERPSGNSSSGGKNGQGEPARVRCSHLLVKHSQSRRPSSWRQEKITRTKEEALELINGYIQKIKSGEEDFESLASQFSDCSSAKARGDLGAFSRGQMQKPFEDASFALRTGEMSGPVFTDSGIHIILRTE
Galactokinase (Homo sapiens), sequence (P51570 whole entry, looked up): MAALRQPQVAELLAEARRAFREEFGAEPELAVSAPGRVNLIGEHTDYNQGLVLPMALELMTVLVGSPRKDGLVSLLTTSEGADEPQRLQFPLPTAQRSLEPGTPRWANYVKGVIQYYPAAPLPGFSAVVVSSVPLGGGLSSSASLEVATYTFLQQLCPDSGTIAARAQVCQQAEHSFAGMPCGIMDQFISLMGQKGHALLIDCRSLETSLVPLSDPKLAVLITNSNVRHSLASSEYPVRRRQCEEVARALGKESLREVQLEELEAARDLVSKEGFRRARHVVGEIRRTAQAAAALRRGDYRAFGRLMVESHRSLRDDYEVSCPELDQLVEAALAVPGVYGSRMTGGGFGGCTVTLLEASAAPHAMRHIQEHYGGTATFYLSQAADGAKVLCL

As to `NCCCCNCCCN`, the Potency result in test [1], in [5], in test [6], in [7], in test [9] and in test [12] was “inactive” throughout. Besides, the Potency entry in test [14], in test [15], in test [16] and in test [18] was “inactive” throughout. Also, the compound was classed as inactive in test [2], in [3], in test [4], in [10], in test [11] and in test [13]. In [17], the result was inactive. Also, the activation in test [8] was -0.0625% (inactive). The viability change in test [9] was determined as 3.72%.

With `O=C1c2c(O)cc(O)cc2OC(c2ccc(O)c(O)c2)C1O` (stereo not given), the Potency in test [1] is 0.0084 µM (active). Also, the call in test [2], in test [3], in test [4], in [19], in test [10] and in test [11] was inactive. Besides, the outcome in test [17] was inactive. Besides, the Potency result in [6], in test [7], in test [9], in test [12], in test [15] and in [16] was “inactive” throughout. In [18], the Potency result was “inactive”. Besides, the activation in test [8] was 0% (inactive). Moreover, the viability change in [9] is -0.133%.

As to `O=c1ccc2ccc(O)c(O)c2o1`, the call in test [2], in test [3], in test [4], in [10], in [11] and in [17] was inactive. Moreover, the Potency entry in test [6], in [7], in test [9], in test [15], in test [16] and in test [18] was “inactive” throughout. Besides, the activation in [8] is -0.188% (inactive). The viability change in test [9] is 21%.

Regarding `O=c1cc(N2CCOCC2)oc2c(-c3ccccc3)cccc12`, the Potency in test [1] is 26.7 µM (active); in test [9] it was 9.2 µM (active). Moreover, the outcome in [2], in [3], in [4], in test [10], in [11] and in test [13] was inactive. Further, the compound was called inactive in test [17]. Moreover, the Potency result in [5], in [6], in [7], in test [12], in test [14] and in test [15] was “inactive” in each case. Besides, the Potency entry in test [16] and in [18] was “inactive” throughout. Further, the activation in test [8] was -3.19% (inactive). Moreover, the viability change in test [9] was -18.1%.

As for `Cc1c(OCC(F)(F)F)ccnc1CS(=O)c1nc2ccccc2[nH]1` (stereo not given), the compound was called inactive in [2], in [3], in [4], in test [20], in [10] and in [11]. Also, the result in [13] and in test [17] was inactive. Also, the Potency entry in test [5], in test [6], in test [7], in [12], in test [14] and in [15] was “inactive” throughout. The Potency entry in test [16] is “inactive”. For the same compound, in test [8], the activation was 4.38% (inactive).
